Source: PubChem BioAssay
ADAM10 inh – human ADAM10 inhibitors, primary screen, biochemical, QFRET, HTS. Disintegrin and metalloproteinase domain-containing protein 10 (Homo sapiens), O14672. recombinant ADAM10, EDANS/DABCYL FRET peptide cleavage, 3 h. inhibition, % at 7 µM. actives 0.62% (n = 370,000);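 active means inhibition above a per-campaign cutoff equal to the mean of compounds falling between control-based bounds plus 3 SD, cut at about 20% in these data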;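 further: 0% = DMSO wells while the 100% control is not disclosed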
GC-B act – human GC-B receptor activators, primary screen, HEK293 GC-B cells, cGMP TR-FRET, EC30 CNP; actives 0.11% (n = 370,000); activation, % at 10 µM; 0% at EC30 CNP, 100% saturating CNP; Atrial natriuretic peptide receptor 2 (Homo sapiens), P20594;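 active means activation at 10 µM reaching about 35% in either raw or pattern-adjusted values, limit read from the data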
Target sequence (P20594 whole entry, looked up): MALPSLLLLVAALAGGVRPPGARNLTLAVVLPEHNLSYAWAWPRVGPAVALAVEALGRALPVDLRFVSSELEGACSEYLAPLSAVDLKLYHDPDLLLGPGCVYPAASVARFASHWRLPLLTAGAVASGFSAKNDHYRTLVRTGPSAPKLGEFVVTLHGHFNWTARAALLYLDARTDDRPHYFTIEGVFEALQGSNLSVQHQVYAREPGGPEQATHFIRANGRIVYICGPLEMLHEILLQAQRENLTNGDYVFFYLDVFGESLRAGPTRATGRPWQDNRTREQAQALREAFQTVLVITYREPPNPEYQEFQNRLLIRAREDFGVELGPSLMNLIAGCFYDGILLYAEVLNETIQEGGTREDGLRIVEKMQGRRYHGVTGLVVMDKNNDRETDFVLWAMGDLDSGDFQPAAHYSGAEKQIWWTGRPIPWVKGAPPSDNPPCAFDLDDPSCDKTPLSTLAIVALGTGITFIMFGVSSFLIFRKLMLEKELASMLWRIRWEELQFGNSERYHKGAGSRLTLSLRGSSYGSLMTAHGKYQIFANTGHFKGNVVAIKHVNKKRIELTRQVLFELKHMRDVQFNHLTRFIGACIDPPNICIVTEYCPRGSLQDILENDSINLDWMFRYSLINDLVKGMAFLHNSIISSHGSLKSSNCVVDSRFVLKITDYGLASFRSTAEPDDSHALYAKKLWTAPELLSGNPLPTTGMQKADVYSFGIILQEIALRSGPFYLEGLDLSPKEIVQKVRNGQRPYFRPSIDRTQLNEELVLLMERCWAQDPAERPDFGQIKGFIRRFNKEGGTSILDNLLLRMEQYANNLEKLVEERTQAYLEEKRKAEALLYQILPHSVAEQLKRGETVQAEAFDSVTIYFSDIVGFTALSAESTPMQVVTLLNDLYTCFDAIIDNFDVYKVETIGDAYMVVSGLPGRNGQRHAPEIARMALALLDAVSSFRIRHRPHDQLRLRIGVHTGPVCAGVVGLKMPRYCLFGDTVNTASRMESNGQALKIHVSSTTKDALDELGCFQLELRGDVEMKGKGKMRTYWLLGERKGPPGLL
ADAM17 inh – ADAM17 inhibitors, primary screen, biochemical, QFRET; AID 720648, 2013; recombinant ADAM17, EDANS/DABCYL FRET peptide cleavage; inhibition, % at 6.95 µM; actives 0.83% (n = 370,000); Disintegrin and metalloproteinase domain-containing protein 17 (Homo sapiens), P78536;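 active means inhibition above the mean of compounds lying between control limits plus 3 SD, set per campaign, cut at about 8.5% in these data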;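 further: 0% = DMSO-only wells as the low control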
NPR1 activator – GC-A stimulated cGMP production enhancers – HEK293 GC-A cells, cGMP TR-FRET, EC30 ANP, primary screen | Atrial natriuretic peptide receptor 1 (Homo sapiens), P16066 | 0% at EC30 ANP, 100% saturating ANP | activation, % at 10 µM | actives 0.14% (n = 370,000) | AID 1671463, 2021; in the data active means activation above about 40%
proKLK7 act – proKLK7 zymogen activators, primary screen, biochemical, fluorescence intensity | activation, % at 7 µM | purified proKLK7, EDANS-DABCYL substrate fluorescence; 100% is mature enzyme control, 0% vehicle | actives 0.9% (n = 370,000) | Kallikrein-7 (Homo sapiens), P49862;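 active means activation above the mean of all tested compounds plus 3 SD, computed per campaign excluding outliers beyond control limits, cut at about 13% in these data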
proKLK7 act conf – proKLK7 zymogen activators, confirmation, biochemical, fluorescence intensity, triplicate. shares compounds with proKLK7 act. purified proKLK7, EDANS-DABCYL substrate fluorescence; scaled: vehicle 0, mature enzyme 100. activation, % at 7 µM. actives 68% (n = 3,200). AID 686949, 2013;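 active means activation, as change over the incubation, above the mean of all tested compounds plus 3 SD, cut at about 13% in these data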
EDANS-DABCYL int – EDANS-DABCYL substrate optical interference, artefact control for kallikrein-7 zymogen activator project, biochemical, fluorescence intensity, high throughput. shares compounds with proKLK7 act. no enzyme, 4 h; solvent 0%, active enzyme control 100%. activation, % at 7 µM. actives 80% (n = 3,200);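 active means activation above the all-compound mean plus 3 SD, ignoring values outside control-based bounds, cut at about 4.8% in these data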;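 further: value is the 4 h activation minus the activation read at time zero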
Active calls of the source: *; i = inactive; nt = not tested or not shown. An excerpt weighted towards active compounds, which were near 2.2% of everything screened.

SMILES	ADAM10 inh	GC-B act	ADAM17 inh	NPR1 activator	proKLK7 act	proKLK7 act conf	EDANS-DABCYL int
CCc1c(C)c2cc(Cl)c(O)c(CN3CCCC3)c2oc1=O	i	-5.2	i	-4.2	37.0*	67.9*	68.7*
COC(=O)c1ccc(NC2=C(Cl)C(=O)OC2OC(=O)c2ccccc2)cc1 (stereo not given)	-0.6	-2.6	-0.5	-5.0	-0.1	nt	nt
Nc1ccc(-c2nc3cc(N)ccc3o2)cc1	i	-13.2	-274.1	17.6	55.0*	64.8*	75.2*
CN1CC=C2C(C#N)=C(N)C(C#N)(C#N)[C@H](c3cccc(Cl)c3)C2C1 (stereo not given in full)	-458.6	-6.9	-141.5	-1.9	12.8*	34.2*	35.3*
O=c1oc2c(CN3CCOCC3)c(O)ccc2c2ccccc12	0.3	-4.0	-5.4	3.4	1.1	nt	nt
CCOC(=O)CC1(C)NC(=O)c2c(C)sc(C(=O)OCC)c2N1 (stereo not given)	i	4.5	-235.8	-4.0	13.0*	-15.9	-21.7
COc1cc(C2Nc3ccc4ccccc4c3C3=C2C(=O)CC(C)(C)C3)ccc1OCC(=O)O (stereo not given)	i	1.2	i	-1.4	16.3*	-60.1	-54.4
CCOC(=O)c1c(C)[nH]c(C)c1C(=O)COC(=O)/C=C/c1cccc(F)c1	11.7	-4.5	3.6	1.5	-0.1	nt	nt
CC[C@H](C)/C=C(C)/C=C/C1=CC2=CC(=O)[C@]3(C)OC(=O)[C@@H](C(C)=O)[C@@H]3C2=CO1	-283.5	-4.2	-91.4	2.4	18.7*	10.9	8.1*
CCN(CC)CCN1C2=C(C(=O)CC(C)(C)C2)C(c2cccc(F)c2)C2=C1CC(C)(C)CC2=O	-463.4	-5.9	-179.3	-9.3	16.1*	-5.8	-3.3
CCCCCC(=O)N1C[C@@H](O)[C@H](n2cc(-c3ccc(F)cc3)nn2)C[C@@H]1c1ccc(C)cc1	9.5	2.9	3.3	-3.3	0.2	nt	nt
Clc1ccc2nc(-c3ccc4c(c3)OCO4)cn2c1	i	5.2	-230.2	6.7	14.3*	7.2	7.8*
COc1cccc(C2C(C#N)=C(C)NC3=C2C(=O)CC(C)(C)C3)c1 (stereo not given)	i	12.0	i	0.2	25.1*	17.6*	34.1*
O=S1(=O)CC(N2CCCC2)CN1 (stereo not given)	-3.5	1.4	-3.8	1.3	0.2	nt	nt
CCNC(=S)NNC(=O)c1cc(Br)cs1	-5.2	-1.4	-5.5	2.4	13.1*	5.8	6.5*
CCOc1c2ccoc2nc2c(OC)c(OC)ccc12	i	-5.8	-279.0	2.5	13.1*	8.5	14.5*
Nc1ccc(-c2nnc(-c3ccc(N)cc3)o2)cc1	i	-5.7	-342.7	8.3	17.9*	35.5*	44.4*
C[C@@H](CO)N(Cc1cn(Cc2ccccc2)nn1)S(=O)(=O)c1ccc(F)cc1Br	-6.6	3.4	-1.1	2.1	0.1	nt	nt
COC(=O)C1=C(C)N(Cc2ccc(Br)cc2)C(=S)NC1c1cccc(F)c1 (stereo not given)	-1.0	-14.2	0.9	25.9	0.5	nt	nt
CCCCCCCCN1CN2Cc3ccccc3C2CS1(=O)=O (stereo not given)	5.6	2.2	0.0	1.9	1.0	nt	nt
COCCCN1C(=O)[C@H](CC(=O)NCC2CCCCC2)[C@]2(C(=O)OC)CCCCC=C12	0.1	7.3	-2.7	3.6	-0.3	nt	nt
CSc1nc2[nH]c3c(c2c2nnnn12)CCCC3	-316.9	3.3	-98.7	14.3	14.2*	7.2	9.8*
CC1CCN(CCCNC(=O)c2coc3nc4ccccc4nc23)CC1	i	0.9	i	-0.9	48.5*	63.6*	68.5*
CCCC(=O)N1CCC1(C)C(=O)Nc1ccc(C)cc1 (stereo not given)	-1.5	-1.0	1.9	1.7	0.5	nt	nt
CCc1c(-c2cccc(OC)c2)ncn1Cc1cccc(-c2ccccc2)c1	7.5	-0.7	4.0	-5.1	0.2	nt	nt
SMILES	ADAM10 inh	GC-B act	ADAM17 inh	NPR1 activator	proKLK7 act	proKLK7 act conf	EDANS-DABCYL int
COc1ccccc1N1C(=O)CC(N(O)c2ccccc2)C1=O (stereo not given)	9.1	3.6	0.8	-0.8	117.5*	191.9*	195.4*
CC1(C)CC(=O)C2=C(C1)N(CCN1CCOCC1)C1=C(C(=O)CC(C)(C)C1)C2c1cccc(Cl)c1	i	-19.1	-244.5	-30.9	25.6*	2.4	8.1*
COc1ccc(-n2nc3ccc(N)cc3n2)cc1Cl	-289.8	-3.9	-118.9	3.9	52.7*	75.1*	75.4*
Nc1ccc2cc3[nH]c4cc(N)ccc4c3nc2c1	i	-4.0	-316.7	0.4	86.0*	74.8*	75.1*
Cn1c2ccccc2c2ncn(Cc3ccc(F)cc3)c(=O)c21	-26.8	-0.5	-12.3	-1.3	0.5	nt	nt
C=CCNc1oc(/C=C/c2ccccc2)nc1C#N	i	-11.0	i	3.9	45.9*	66.4*	67.8*
N#CCC[C@H]1CC[C@]2(CCCN(C(=O)c3ccccc3)C2)O1	-12.2	-1.5	-1.9	3.0	0.6	nt	nt
COC(=O)[C@]12C[C@H](CC(=O)NCc3ccccc3)C(=O)N(Cc3cccc4ccccc34)C1=C[C@H](C(C)(C)C)O[C@@H]2C	16.2	-7.1	7.6	-4.8	-0.1	nt	nt
O=S(=O)(c1ccc(NC(=S)Nc2ccccc2)cc1)N1CCOCC1	1.5	-2.5	-4.4	0.5	-0.4	nt	nt
CCc1cc2c(=O)c(-c3cscn3)coc2c(CN(C)C)c1O	i	-3.2	-240.9	6.1	30.2*	62.8*	71.1*
CC(C)[C@H]1Cn2nnc(-c3ccccc3)c2Cn2c3ccccc3c(=O)n21	-83.9	-3.9	-21.5	-4.1	0.4	nt	nt
O=C(c1ccc(Cl)c(Cl)c1)N1CCC(=O)N(C(COCc2cccc(C(F)(F)F)c2)Cc2ccccc2)CC1 (stereo not given)	3.3	-5.8	4.8	-2.3	0.4	nt	nt
C=CCN(CC#CC(=C)C)Cc1ccc(OC)cc1OC	-1.0	-4.3	-1.3	-2.3	0.4	nt	nt
C[C@@H]1OC(C2CCCCC2)N(C)[C@H]2C[C@H]3c4cc(N5CCOCC5)ccc4CCN3C[C@@H]12 (stereo not given in full)	-5.6	2.7	-0.9	4.3	-0.1	nt	nt
OCCN1CCN(c2nc3ccccc3nc2-c2ccccc2)CC1	-79.5	2.5	-27.1	4.6	6.2	nt	nt
COc1ccc(-c2noc(C3CCCN(C(=O)Nc4cc(C)cc(C)c4)C3)n2)cc1 (stereo not given)	10.0	-14.3	5.9	-0.7	0.6	nt	nt
CCOC(=O)C(=NC(C)CC)NNc1cccc(C(F)(F)F)c1 (stereo not given)	-5.3	-10.2	-1.1	-0.2	17.2*	22.2*	26.2*
